Our source for the outcome and AC50 values is PubChem BioAssay (EPA / NIEHS).

SMILES strings stand for the structures. Several values for one entry are separate records, joined by “and”; a condition that tells them apart may be missing. Identical values can stand only once. Activity calls are given as the source filed them. How the source made its calls: active means hit-call score of the fitted dose curve at least 0.9, where 1 is the maximum; inactive means score below 0.9.

Chain of Tumor necrosis factor (Homo sapiens) (P01375 whole entry, looked up): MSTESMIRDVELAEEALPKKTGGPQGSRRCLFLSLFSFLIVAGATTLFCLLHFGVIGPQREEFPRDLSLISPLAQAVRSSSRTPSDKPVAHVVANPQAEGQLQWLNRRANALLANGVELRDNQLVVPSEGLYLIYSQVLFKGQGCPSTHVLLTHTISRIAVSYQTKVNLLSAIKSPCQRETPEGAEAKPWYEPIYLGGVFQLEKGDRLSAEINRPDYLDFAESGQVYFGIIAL

Read-out in the assay: Tumor necrosis factor (Homo sapiens) (UniProt P01375)
The assay can be described thus: BSK_LPS_TNFa: BioMAP Diversity Plus: LPS Assay for Tumour Necrosis Factor alpha (TNFa) Biomarker Activity (AID 2283085). The conditions noted are these: primary human HUVEC with PBMC; actives raise or lower the signal. How it is done: BSK_LPS is a cell-based, multiplexed-readout assay that uses umbilical vein endothelium and peripheral blood mononuclear cells, a human vascular primary cell co-culture, with measurements taken at 24 hours after chemical dosing in a 96-well plate.BSK_LPS_TNFa is an assay component measured in the BSK_LPS assay. It measures TNF-a antibody related to regulation of gene expression using ELISA technology.Data from the assay component BSK_LPS_TNFa was analyzed into 1 assay endpoint. This assay endpoint, BSK_LPS_TNFa, was analyzed with bidirectional fitting relative to DMSO as the negative control and baseline of activity. Using a type of binding reporter, gain or loss-of-signal activity can be used to understand changes in the signaling as they relate to the gene TNF. Furthermore, this assay endpoint can be referred to as a primary readout, because this assay has produced multiple assay endpoints where this one serves a signaling function. To generalize the intended target to other relatable targets, this assay endpoint is annotated to the cytokine intended target family, where the subfamily is inflammatory factor.
The levels of cell surface (or secreted, indicated by the prefix "s") biomarker endpoints were measured by ELISA. Overt cytotoxicity to cells in confluent adherent cultures (all systems other than the BT system) was assessed by measuring total protein levels using sulforhodamine B (SRB) staining in parallel cultures at the time of biomarker measurements, indicated as SRB endpoints. For proliferation assays for adherent cell types, individual cell types are cultured at sub-confluence and relative cell numbers quantified by SRB staining at time points optimized for each system (48 h: 3C and CASM3C systems; 72 h: BT and HDF3CGF systems; 96 h: SAg system). SRB was performed by staining cells with 0.1% SRB after fixation with 10% TCA and reading wells at 560 nm.Viability and proliferation of PBMC (T cells) was quantified by Alamar Blue reduction for the SAg and BT systems. For PBMC viability (referred to as PBMC Cytotoxicity within the assay endpoint names), cells were plated (75,000/well in a 96-well plate) and then chemical samples added for 1 h before addition of activators, SEB and TSST-1 (20 ng/mL final concentration each). Cells were incubated for 90 h. Then, Alamar Blue (20 uL/well) (Invitrogen, Cat DAL1100) was added for 6 h, and the plates were read with a fluorescence microplate reader at 546/580 nm (excitation/emission). For PBMC proliferation, cells were plated and activated as above but incubated for only 16 h prior to addition of Alamar Blue. Plates were read after 6 h.
Consider `C1CN(CCOCCN2CCOCC2)CCO1`, for which the result was inactive. Still for that read-out and setting: the result for `COc1ccccc1Oc1c(NS(=O)(=O)c2ccc(C(C)(C)C)cc2)nc(-c2ncccn2)nc1OCCO` reads “inactive”. Regarding `Cc1cccnc1`, the outcome was inactive. Still for that read-out and setting: the result for `CCCCCCCCCCCCCCCCCC[N+](C)(C)C` reads “inactive”; that for `Cc1cc(-n2nc3ccc(Cl)cc3n2)c(O)c(C(C)(C)C)c1`, “inactive”; that for `CC(C)C1OCCN1CCOC(=O)NCCCCCCNC(=O)OCCN1CCOC1C(C)C` (configuration not stated), “inactive”. Still for that read-out and setting: the result for `COC(=O)/C=C\C(=O)OC` reads “inactive”; that for `CC[N+](CC)(CC(=O)Nc1c(C)cccc1C)Cc1ccccc1` (tested in a mixture with another compound), “inactive”.

`CCCCC(CC)COC(=O)C=Cc1ccc(OC)cc1` (configuration not stated): the outcome was inactive. Still for that read-out and setting: then `Cc1c(C(N)=O)cc([N+](=O)[O-])cc1[N+](=O)[O-]`, with “inactive”. The same measure, in the same setting: the result for `CC[N+](CC)(CC(=O)Nc1c(C)cccc1C)Cc1ccccc1` reads “inactive”; that for `CCCCCCC(O)CCCCCCCCCCC(=O)OC` (configuration not stated), “inactive”. On the same count and under the same terms, then `Sc1nc2ccccc2s1`, with “inactive”; and `COc1ccc(C(=O)c2ccccc2O)c(O)c1`, with “inactive”. For `CN(C)c1ccc(C(c2ccccc2)c2ccc(N(C)C)cc2)cc1`, the AC50 (usually the concentration giving half of the maximal activity seen) was 1.6 µM (active). Same read-out and setting: then `O=[N+]([O-])c1cc(S(=O)(=O)Nc2ccccc2)ccc1Nc1ccccc1`, with 5.14 µM (active) and 5.08 µM (active).

As to `CN(C)Cc1cc(C(C)(C)C)c(O)c(C(C)(C)C)c1`, the outcome was inactive.

In the case of `CCCCCCCCCCC1CO1` (configuration not stated), the AC50 is 30.9 µM (active).

Take `CCCCCCCCCC/C=C/C1CC(=O)OC1=O` (configuration not stated): the outcome was inactive. Same read-out and setting: then `CN(C)CCC(c1ccc(Cl)cc1)c1ccccn1` (configuration not stated), with “inactive”; and `O=C(C(=O)c1ccccc1)c1ccccc1`, with “inactive”. The same measure, in the same setting: the result for `COc1cc(CNC(=O)CCCC/C=C/C(C)C)ccc1O` reads “inactive”.

Consider `CCC(C)=NO`, for which the outcome was inactive. Consider `OC(C(F)(F)F)(C(F)(F)F)C(O)(C(F)(F)F)C(F)(F)F`, for which the result was inactive.

With `Oc1cccc2ccccc12`, the outcome was inactive. Still for that read-out and setting: the result for `CCC[Si](OC(C)=O)(OC(C)=O)OC(C)=O` reads “inactive”. `CC(C)CC(=O)CC(C)CC(C)C` (configuration not stated): the result was inactive.
